Several values for one entry are separate records, joined by “and”; a condition that tells them apart may be missing. Identical values can stand only once. Results filed as inconclusive are left out. Activity calls are given as the source filed them. The call rests on the fitted dose curve; in most records, active means well fitted curve in the direction sought with a large enough effect; inconclusive means small, poorly fitted or top-dose-only effect, or another doubt; inactive means no such curve, though single readings can be large or run the other way.
On the % scale 0 is the no-effect control and ±100 the full control effect; potency means the concentration at half of the fitted maximal effect.

A short description of this experiment: qHTS Assay for Identifying Gametocytocidal Compounds (AID 743244).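 On max response: actives lower the fluorescent signal which means gametocytes are killed.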 The settings on record: P. falciparum 3D7 stage III-V gametocytes, alamarBlue, 72 h; max response: active compounds read low. The procedure, abridged: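 Fluorescence at Ex 525/Em 598 nm, recorded 24 h after alamarBlue addition, reports residual metabolic activity of 3D7 gametocytes (stages III–V) following 72 h compound exposure at 37 °C, 5% CO2.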
A general note: Quantitative high-throughput screening tests each substance at several concentrations.
Turning to `COc1cc(NS(C)(=O)=O)ccc1Nc1c2ccccc2nc2ccccc12`, the Potency is 6.31 µM (active).
With `CC1(C)O[C@@H]2C[C@H]3[C@@H]4C[C@H](F)C5=CC(=O)C=C[C@]5(C)[C@H]4[C@@H](O)C[C@]3(C)[C@]2(C(=O)CO)O1`, the max response was -4.1% (inactive).
Same read-out and setting: the same measure for `CCn1cc(C(=O)O)c(=O)c2cnc(N3CCCC3)nc21`: -1.94% (inactive); for `NCCCC[C@H](N[C@@H](CCc1ccccc1)C(=O)O)C(=O)N1CCC[C@H]1C(=O)O`: -3.1% (inactive); for `COc1ccc(/C=C/C(=O)c2ccc(OC)cc2OC)cc1`: -14.8% (inactive).
Same read-out and setting: the value for `C[C@]12CCC(=O)C=C1CC[C@H]1[C@@H]3CC[C@](O)(C(=O)CO)[C@@]3(C)C[C@H](O)[C@@]12F` was 15.9% (inactive) and -1.69% (inactive); that for `O=C(O)c1cc2cc(Cc3cccnc3)ccc2o1` was 2.09% (inactive) and 51.2% (inactive).
Consider `Cc1c(C(C)C)c(=O)n(-c2ccccc2)n1C`, for which the max response was 39.2% (inactive).
Regarding `CCCC(=O)Nc1ccc(OCC(O)CNC(C)C)c(C(C)=O)c1` (configuration not stated), the max response is 19.2% (inactive).
Still for that read-out and setting: the value for `Cc1cccn2c(=O)c(-c3nnn[nH]3)cnc12` was -1.77% (inactive).
Still for that read-out and setting: the same measure for `CCOC(=O)n1ccn(C)c1=S`: 21.8% (inactive); for `COc1cc(N)c(Cl)cc1C(=O)NC1CCN(CCCOc2ccc(F)cc2)CC1OC` (configuration not stated): -0.854% (inactive); for `OCc1ccccc1O`: 23.6% (inactive).
The same measure, in the same setting: the same measure for `CC(Cc1ccccc1)(NC(=O)CN)c1ccccc1` (configuration not stated): -4.06% (inactive).
With `CN(C)CC/C=C1/c2ccccc2COc2ccc(CC(=O)O)cc21`, the max response is 3.04% (inactive).
On the same count and under the same terms, the value for `CCOC(=O)[C@H](CCc1ccccc1)N[C@@H](C)C(=O)N1Cc2ccccc2C[C@H]1C(=O)O` was 4.65% (inactive).
With `CC1(C)O[C@@H]2C[C@H]3[C@@H]4CCC5=CC(=O)CC[C@]5(C)[C@@]4(F)[C@@H](O)C[C@]3(C)[C@]2(C(=O)CCl)O1`, the Potency was 8.91 µM (active).
For the molecule `CC(=O)O[C@H]1C[C@@H]2CC[C@@H]3[C@H](CC[C@@]4(C)[C@H]3C[C@H]([N+]3(C)CCCCC3)[C@@H]4OC(C)=O)[C@@]2(C)C[C@@H]1[N+]1(C)CCCCC1`, the max response was -9.72% (inactive) and 10.5% (inactive).
The same measure, in the same setting: the value for `CN(C)CCOc1ccccc1Cc1ccccc1` was -21.1% (inactive); that for `CCCn1c(=O)[nH]c(=O)c2[nH]cnc21` was 20.2% (inactive) and 5.21% (inactive); that for `C=C1C[C@H]2[C@@H]3C=C(C)C4=CC(=O)CC[C@]4(C)[C@H]3CC[C@]2(C)[C@@]1(OC(C)=O)C(C)=O` was 18% (inactive).
Same read-out and setting: the value for `CC1(C)O[C@@H]2[C@@H](CO[C@@]3(COS(N)(=O)=O)OC(C)(C)O[C@@H]23)O1` was 4.37% (inactive).
The same measure, in the same setting: the value for `O=c1[nH]c(=O)n([C@H]2CCCO2)cc1F` was -0.456% (inactive).
Consider `CCOC(=O)/C=C(C)/C=C/C=C(C)/C=C/c1c(C)cc(OC)c(C)c1C`, for which the max response was 14.1% (inactive).
As for `CC(=O)c1ccc2c(c1)N(CCCN1CCC(CCO)CC1)c1ccccc1S2`, the max response was -4.88% (inactive).
Consider `CCN(CC)C(=O)N1CCN(C)CC1`, for which the max response is 0.149% (inactive).
On the same count and under the same terms, the value for `CC(=O)Oc1ccc(C(=C2CCCCC2)c2ccc(OC(C)=O)cc2)cc1` was 9.87% (inactive).
The same measure, in the same setting: the value for `CCN(CCCc1ccccc1)CCCc1ccccc1` was 0.141% (inactive); that for `CCN(CCCCOC(=O)c1ccc(OC)c(OC)c1)C(C)Cc1ccc(OC)cc1` (configuration not stated) was 14.8% (inactive).
On the same count and under the same terms, the value for `c1ccc(OCc2ccc(CCCN3CCOCC3)cc2)cc1` was -2.94% (inactive).
For the molecule `N[C@@H](Cc1cnc[nH]1)C(=O)O`, the max response is 4.12% (inactive) and 12.1% (inactive).
With `C[C@]12CC[C@H]3[C@@H](CCC4=CC(=O)CC[C@@]43C)[C@@H]1CC[C@@H]2C(=O)CO`, the max response is 8.05% (inactive).
As to `CCN(CC)CCOC(=O)C(c1ccccc1)C1CCCCC1` (configuration not stated), the max response is 15% (inactive).
For the molecule `OC[C@H]1O[C@@H](n2cnc3c(=S)nc[nH]c32)[C@H](O)[C@@H]1O`, the max response is -4.52% (inactive).
As for `O=c1c(-c2ccccc2)c1-c1ccccc1`, the Potency was 3.98 µM (active).
Regarding `C#C[C@]1(O)CC[C@H]2[C@@H]3CCc4cc(OC5CCCC5)ccc4[C@H]3CC[C@@]21C`, the max response is 6.16% (inactive).
As to `COc1c2occc2c(OC)c2c(=O)cc(C)oc12`, the max response is 22.1% (inactive).

(Values after PubChem BioAssay (NCATS).)
